The structures appear in SMILES notation. Out of some 350,000 compounds screened, about 6,000 (1.7%) were called active. Inconclusive results (about 5%) are left out. This is one part of a sample in which actives are shown more often than they occur. Unmarked numbers belong to inactive results. No stated cut-off is given here; in the data, active means CPE inhibition above about 20% (passing the limit was not always enough); inconclusive means no clear call, values can overlap the other calls; tested in BHK-21 cells.

The assay can be described thus: inhibitors of DENV2 cytopathic effect, primary screen, cell-based, plate reader, single concentration (AID 651640).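 Further: 0% = median of neutral control wells and 100% = median of positive control wells.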 The note with it: DENV2-infected cells, cytopathic effect rescue, at 9.99 µM, stronger effect = higher value.
In the case of `N#C[C@H]1N[C@H](CO)[C@H]1c1ccc(-c2cccc(F)c2)cc1`, the CPE inhibition was 3.16%.
The same measure for `O=C(Nc1ccccc1)N[C@@H]1CC[C@H](CCNS(=O)(=O)c2ccccc2F)O[C@@H]1CO`: -0.044%.
The same measure for `COc1ccc2c3c(n(C)c2c1)[C@@H](CO)N(C(=O)c1cccnc1)CC31CCN(C(=O)c2cccnc2)CC1`: -1.97%; for `C[C@H](CO)N1C[C@H](C)[C@@H](CN(C)Cc2ccc(C(F)(F)F)cc2)Oc2c(NC(=O)NC3CCCCC3)cccc2C1=O`: 37.7% (active); for `C[C@@H]1CN([C@@H](C)CO)C(=O)c2cccc(NS(=O)(=O)c3cccs3)c2O[C@@H]1CN(C)CC1CC1`: 30.5% (active).
The same measure for `C[C@@H]1CN([C@@H](C)CO)C(=O)Cc2cc(NC(=O)C3CCCCC3)ccc2O[C@@H]1CN(C)C(=O)Nc1ccc(C(F)(F)F)cc1`: 2.75%; for `O=C(C[C@@H]1C=C[C@H](NC(=O)CCN2CCCCC2)[C@H](CO)O1)NCc1ccc(Cl)c(Cl)c1`: 0.258%.
Regarding `O=C(NC1CCC1)[C@H]1[C@H](CO)[C@H]2Cn3c(ccc(C4=CCCCC4)c3=O)[C@@H]1N2CC1CC1`, the CPE inhibition was -0.675%.
For `C[C@@H]1CN([C@@H](C)CO)C(=O)c2c(c3ccccc3n2C)-c2ccccc2CO[C@H]1CN(C)Cc1cccc(C(=O)O)c1` the value was 8.1%; for `C[C@H]1CN([C@@H](C)CO)C(=O)c2cc(/C=C/c3ccccc3)cnc2O[C@@H]1CN(C)C(=O)c1ccc(F)cc1`, -7.53%; for `C[C@@H]1CCCCO[C@@H](CN(C)C(=O)Cc2ccccc2)[C@@H](C)CN([C@@H](C)CO)C(=O)c2cc(NC(=O)c3ccccc3)ccc2O1`, -1.37%.
For `C[C@@H]1CCCCO[C@H](CN(C)Cc2ccc(Cl)c(Cl)c2)[C@H](C)CN([C@@H](C)CO)C(=O)c2cc(NC(=O)CCC(F)(F)F)ccc2O1` the value was 2.84%; for `CNC[C@H]1Oc2cc(C#CC3CCCC3)ccc2S(=O)(=O)N([C@H](C)CO)C[C@@H]1C`, 49.1% (active); for `OC[C@H]1[C@H](c2ccc(-c3cccc(F)c3)cc2)[C@@H]2CN(Cc3cncnc3)CCCCN12`, 58.8% (active).
For the molecule `C[C@H](CO)N1C[C@H](C)[C@@H](CN(C)C(=O)Nc2cccc3ccccc23)Oc2c(NS(=O)(=O)c3ccccc3)cccc2C1=O`, the CPE inhibition is 74.2% (active).
The same measure for `CCCC(=O)N1CC2(C1)CN(C(=O)COC)[C@@H](CO)c1c2c2ccc(OC)cc2n1C`: 10.6%; for `COc1ccc(OC)c(C(C)NC(=S)Nc2ccc(S(=O)(=O)Nc3ncccn3)cc2)c1` (stereo not drawn): 49.8% (active); for `OC(CCl)CCl`: 32.4% (active).
For `C[C@@H]1CN([C@@H](C)CO)S(=O)(=O)c2ccc(C3=CCCCC3)cc2O[C@@H]1CN(C)Cc1cccc(C(=O)O)c1` the value was 0.212%; for `CO[C@@H]1CN(C)C(=O)c2ccc(NC(=O)Nc3ccccc3)cc2OC[C@H](C)N(C(=O)CC2CC2)C[C@@H]1C`, -5.7%.
Turning to `Cc1cnc(CN(C)C(=O)CC2C(=O)NCCN2Cc2cccc(F)c2F)[nH]1` (stereo not drawn), the CPE inhibition was 20.8% (active).
The same measure for `O=C(C[C@@H]1CC[C@@H]2[C@H](COC[C@H](O)CN2Cc2ccc(F)cc2)O1)NCc1ccncn1`: 19.2%; for `COCC#Cc1cnc2c(c1)C(=O)N([C@@H](C)CO)C[C@@H](C)[C@@H](CN(C)C(=O)Nc1ccc(OC)cc1)O2`: -9.58%.
For `C[C@H]1CN([C@@H](C)CO)C(=O)c2c(c3ccccc3n2C)-c2ccccc2CO[C@H]1CN(C)Cc1ccc2c(c1)OCO2` the value was -9.95%.
With `C[C@H]1CN([C@@H](C)CO)C(=O)c2cccc(NC(=O)C3CCCCC3)c2O[C@H]1CN(C)Cc1ccc(C(F)(F)F)cc1`, the CPE inhibition is 12.9%.
For `O=C(CC1CC1)N1[C@@H]2CN(S(=O)(=O)c3ccccc3F)c3ccccc3[C@@H]2[C@@H]1CO` the value was 2.67%; for `Cc1cccc(-c2ccc([C@H]3[C@H](CO)N4CCCCN(S(=O)(=O)c5cn(C)cn5)C[C@@H]34)cc2)c1`, -11.9%.
For `CCCN1[C@H](C(=O)NC2Cc3ccccc3C2)[C@@H](CO)[C@@H]2Cn3c(cccc3=O)[C@@H]21` the value was -9.85%.
The same measure for `CCCCCCCCCCCCN1[C@@H](CC(C)=O)c2cc(F)cc(F)c2S1(=O)=O`: 37.7% (active).
In the case of `COc1cccc(CNC(=O)CCN2C(=S)NC(C)(C)CC2C)c1` (stereo not drawn), the CPE inhibition is 8.33%.
Regarding `C[C@@H]1CN([C@@H](C)CO)C(=O)c2cc(C3=CCCC3)cnc2O[C@@H]1CN(C)C(=O)Cc1ccncc1`, the CPE inhibition is -2.39%.
As to `C[C@@H]1CN([C@H](C)CO)C(=O)c2cccc(NC(=O)c3ccncc3)c2O[C@@H]1CN(C)S(=O)(=O)c1cn(C)cn1`, the CPE inhibition is 15%.
For `Cc1ccccc1S(=O)(=O)N1[C@@H](C#N)[C@H](c2ccccc2)[C@@H]1CO` the value was 8.15%.
The same measure for `O=C(c1cccnc1)N(c1cc2sc(=O)oc2c2ccccc12)S(=O)(=O)c1ccccc1`: -6.54%; for `C[C@@H]1CCCCO[C@H](CN(C)S(=O)(=O)c2cccs2)[C@@H](C)CN([C@@H](C)CO)C(=O)c2cc(NC(=O)Nc3ccc4c(c3)OCO4)ccc2O1`: 2.44%; for `C[C@H]1CN([C@@H](C)CO)C(=O)c2cccc(NC(=O)Nc3ccc(F)cc3)c2O[C@@H]1CN(C)C(=O)Nc1ccc2c(c1)OCO2`: -3.44%.
For `CC(C)NC(=O)NCC[C@H]1CC[C@@H](NS(=O)(=O)c2ccc(Oc3ccccc3)cc2)[C@@H](CO)O1` the value was -1.61%.
Regarding `CCOC(=O)[C@H]1[C@H]2COc3ccc(Cl)cc3[C@@H]2N2C(=O)c3cc(C)ccc3NC(=O)[C@@]12C`, the CPE inhibition is 4.71%.
Take `C[C@@H]1CN([C@H](C)CO)C(=O)c2cccc(NC(=O)Nc3cccc4ccccc34)c2O[C@@H]1CN(C)C(=O)Nc1cccc2ccccc12`: the CPE inhibition was 4.21%.
The same measure for `Cc1cccc(-c2ccc([C@H]3[C@@H](CO)N4CCCCN(Cc5cncnc5)C[C@H]34)cc2)c1`: 5.45%; for `COC(=O)[C@]12C[C@H](CC(=O)NCCCCc3ccccc3)C(=O)N(Cc3ccc4c(c3)OCO4)C1=C[C@H](C(C)(C)C)O[C@@H]2C`: 1.32%.
Consider `C[C@H]1CN([C@@H](C)CO)C(=O)Cc2cc(NC(=O)Nc3cccc4ccccc34)ccc2O[C@@H]1CN(C)S(C)(=O)=O`, for which the CPE inhibition is -2.56%.
The same measure for `COc1ccc(NC(=O)Nc2ccc3c(c2)C(=O)N([C@@H](C)CO)C[C@H](C)[C@H](CN(C)S(=O)(=O)c2ccccc2)OCCCC[C@@H](C)O3)cc1`: 0.841%; for `O=c1cc(-c2ccccc2)[nH]c2cc(F)ccc12`: -7.41%.
For `CCCC#Cc1ccc([C@@H]2[C@H](CO)N3CCCCN(S(=O)(=O)c4ccccc4F)C[C@@H]23)cc1` the value was -29.1%.
The same measure for `CSc1ccc(Oc2cccc3c2S(=O)(=O)N([C@H](C)c2ccccc2)C[C@@H](COCc2ccccc2)O3)cc1C`: 12%; for `C[C@@H]1CCCCO[C@@H](CN(C)Cc2ccc3c(c2)OCO3)[C@@H](C)CN([C@@H](C)CO)C(=O)c2cc(NC(=O)Nc3ccccc3)ccc2O1`: -0.739%.
With `CCCCNc1c(-c2cccc(Sc3ccc(OC)cc3)c2)nc2ccccn12`, the CPE inhibition was -17.2%.
The same measure for `CN1c2ccc(-c3cccc(F)c3)cc2[C@@H]2[C@@H](CCN2C(=O)Nc2ccccc2F)[C@@H]1CO`: -9.74%; for `CCN1CCN(C(=O)N(Cc2ccc(Cl)cc2)S(=O)(=O)c2ccc(C)cc2)CC1`: -3.82%.
For `O=C(Nc1ccccc1)N[C@@H]1CC[C@H](CCn2cc(-c3ccccc3F)nn2)O[C@@H]1CO` the value was 10.9%.
For `CC(C)CC#Cc1ccc([C@H]2[C@@H](CO)N3C(=O)CN(C(=O)CN4CCOCC4)C[C@H]23)cc1` the value was -8.34%; for `O=C(O)C1C2C=CC(C2)C1C(=O)NCc1ccccc1` (stereo not drawn), 23.9% (active).
Turning to `CCCN1[C@H](C(=O)N2CCCCC2)[C@@H](CO)[C@@H]2Cn3c(ccc(-c4ccccc4F)c3=O)[C@@H]21`, the CPE inhibition was 0.279%.
The same measure for `CC(C)NC(=O)N(C)C[C@H]1OCCCC[C@H](C)Oc2ccc(NC(=O)CCC(F)(F)F)cc2C(=O)N([C@H](C)CO)C[C@H]1C`: 7.36%; for `C[C@@H]1CN([C@H](C)CO)C(=O)Cc2cc(NC(=O)C3CC3)ccc2O[C@H]1CN(C)Cc1ccc(Cl)c(Cl)c1`: -2.59%.

For the origin of these results see PubChem BioAssay AID651640 (Broad Institute, 2012).
